# Rows were chosen to be rich in hits. Some 2.5% of all compounds tested hit in one or more screens of this group.
# HDAC3 inh = HDAC3 deacetylase inhibitors, primary screen, biochemical, fluorescence, cell-free homogeneous; Histone deacetylase 3 (Homo sapiens), O15379; recombinant HDAC3, fluorogenic peptide/trypsin coupled; inhibition, % at 8.3 µM; actives 0.15% (n = 320,000); AID 2718, 2010; in the data active = inhibition above about 26%, passing the limit was not always enough; inconclusive = no clear call, values can overlap the other calls
# M18AAP inhibitor = PfM18AAP inhibitors, malaria aminopeptidase, primary screen, biochemical, QFRET, recombinant enzyme | actives 1.2% (n = 290,000) | inhibition, % at 7.35 µM | AID 1822, 2009 | H-Glu-NHMec fluorogenic cleavage;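 active = inhibition above the campaign mean inhibition over all tested compounds plus 3 SD, cut at about 28% in these data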
# SUMO HTRF inh = inhibitors of in vitro SUMOylation cascade, primary screen, biochemical, HTRF, uHTS; HTRF SUMOylation assay, SAE1/SAE2 + UBC9; inhibition, % at 35 µM; actives 0.36% (n = 290,000); AID 2006, 2009; in the data active = inhibition above about 50%, passing the limit was not always enough; inconclusive = no clear call, values can overlap the other calls
# p97 inhibitor = inhibitors of human p97 ATPase, primary screen, biochemical | Transitional endoplasmic reticulum ATPase (Homo sapiens), P55072 | recombinant p97 ATPase, Kinase-Glo ATP luminescence, 3 h | inhibition, % at 8 µM | actives 0.42% (n = 220,000) | AID 1481, 2009; in the data active = inhibition above about 15%
# Target sequence (P55072 whole entry, looked up): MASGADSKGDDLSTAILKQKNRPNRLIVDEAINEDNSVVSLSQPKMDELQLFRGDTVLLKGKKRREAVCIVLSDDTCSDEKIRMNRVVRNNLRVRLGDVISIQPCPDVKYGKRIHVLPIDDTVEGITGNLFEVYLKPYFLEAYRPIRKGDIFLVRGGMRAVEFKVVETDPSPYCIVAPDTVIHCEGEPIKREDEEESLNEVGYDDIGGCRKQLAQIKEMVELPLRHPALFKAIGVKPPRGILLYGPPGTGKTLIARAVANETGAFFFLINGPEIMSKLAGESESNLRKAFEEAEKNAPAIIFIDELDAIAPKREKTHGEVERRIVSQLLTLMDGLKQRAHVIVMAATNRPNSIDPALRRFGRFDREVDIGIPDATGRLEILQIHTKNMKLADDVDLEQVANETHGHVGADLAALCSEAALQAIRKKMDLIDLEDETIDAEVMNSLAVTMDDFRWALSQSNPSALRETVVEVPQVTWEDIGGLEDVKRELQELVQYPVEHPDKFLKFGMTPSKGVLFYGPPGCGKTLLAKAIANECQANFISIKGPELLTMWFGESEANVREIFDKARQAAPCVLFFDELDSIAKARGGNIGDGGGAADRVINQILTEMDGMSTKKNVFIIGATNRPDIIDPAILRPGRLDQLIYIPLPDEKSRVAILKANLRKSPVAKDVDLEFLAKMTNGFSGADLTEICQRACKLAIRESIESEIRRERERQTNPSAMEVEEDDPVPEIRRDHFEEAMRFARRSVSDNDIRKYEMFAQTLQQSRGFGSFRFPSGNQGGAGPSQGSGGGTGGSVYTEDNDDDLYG
# G6PDH counter = L. mesenteroides G6PDH inhibitors, counter-screen for G6PDH-coupled screening assays, biochemical, Leuconostoc mesenteroides enzyme | Purified L. mesenteroides G6PDH, diaphorase/resazurin coupled fluorescence, 45 min | actives 0.12% (n = 200,000) | glucose-6-phosphate dehydrogenase [Leuconostoc mesenteroides] | inhibition, % at 5 µM; in the data active = inhibition above about 50%
# PHOSPHO1 inh = PubChem AID 1565; actives 1.1% (n = 290,000); inhibition, % at 13.3 µM; recombinant PHOSPHO1, absorbance phosphatase assay; in the data active = inhibition above about 60%
# A number is an active result; - = inactive; ? = inconclusive; . = not tested or not shown.
SMILES,HDAC3 inh,M18AAP inhibitor,SUMO HTRF inh,p97 inhibitor,G6PDH counter,PHOSPHO1 inh
CCCN1CCN(C(=O)c2c(Cl)cnn2C)CC1,-,-,-,.,.,-
CSc1nc(O)c(Nc2cccc(Cl)c2)c(=O)[nH]1,-,30.8,-,-,.,-
Clc1ccccc1-c1nnc2sc(C3COc4ccccc4O3)nn12 (configuration not stated),-,-,-,-,-,80
CCOc1ccc(N(C)c2ccc(/C=C3/SC(=S)NC3=O)cc2)cc1,-,-,-,.,.,-
CCn1c(COc2ccccc2)nnc1SCC(=O)CC(=O)Nc1ccccc1OC,-,-,-,-,-,92
Cc1cc(CN(C)C(=O)c2cc(COc3ccc(F)cc3Cl)on2)n[nH]1,-,-,-,-,-,60
Cc1nc2ccc(S(=O)(=O)NCC(=O)NCCc3ccc(Cl)cc3)cc2s1,-,-,-,.,.,70
COc1ccc2oc(=N)c(C(=O)Nc3ccccc3Cl)cc2c1,-,-,-,.,.,.
COc1ccc(OC)c(N(CC(=O)Nc2ccc3c(c2)OCO3)S(=O)(=O)c2ccccc2)c1,-,-,-,-,-,-
CC(C)(C)NC(=O)NC(=O)CSc1n[nH]c(-c2ccccc2Br)n1,-,-,-,-,-,63
O=C(NNC(=S)NC(=O)c1ccco1)c1ccc(NC(=O)c2ccccc2)cc1,-,-,-,-,-,71.0
COC(=O)c1csc(S(=O)(=O)N2CCOCC2)c1OC,-,-,-,.,.,-
CCCCCC(=O)Nc1sc(C)c(C)c1C#N,-,-,-,-,-,-
CO[C@H]1C=CO[C@@]2(C)Oc3c(C)c(O)c4c(O)c(c(C=NN5CCN(C6CCCC6)CC5)c(O)c4c3C2=O)NC(=O)C(C)=CC=C[C@H](C)[C@H](O)[C@@H](C)[C@@H](O)[C@@H](C)[C@H](OC(C)=O)[C@@H]1C,.,-,52,-,-,-
CN1CCN(C(=S)NC(=O)c2ccc(Br)cc2)CC1,-,-,-,-,.,-
COc1cccc(NC(=O)C2CCN(C(=O)NC3CCCCC3)CC2)c1,-,-,-,.,.,63
COc1cc(/C=C2\N=C3CCCCCN3C2=O)ccc1O,-,-,-,-,-,67
Cc1ccc(C(=O)N/C(=C\c2cn(C)c3ccccc23)C(=O)NCCN2CCOCC2)cc1,-,-,-,.,.,-
Cc1ccc(S(=O)(=O)N2CCN(C(=O)Cn3cnc4c3c(=O)n(C)c(=O)n4C)CC2)cc1C,-,.,.,.,.,.
Cc1cn2c(=O)c(C(=O)N3CCN(c4ccccc4)CC3)cnc2s1,-,.,.,.,.,.
COc1ccc(-c2ccnc3c(Br)c(C)nn23)cc1,-,.,.,.,.,.
Cc1ccc(C(=O)NC(=O)CSc2nncn2C)cc1,-,-,-,.,.,-
CC1CCN(Cc2c(C(=O)N/N=C/c3cc(Cl)ccc3O)nnn2-c2nonc2N)CC1,-,-,82,.,.,-
Cc1ccc(S(=O)(=O)Nc2ccc(C(OC(=O)c3ccccc3[N+](=O)[O-])(C(F)(F)F)C(F)(F)F)cc2)cc1,31,-,-,-,-,-
CC(C)(C)c1ccc(/C=N/N2C(=O)CSC2=S)cc1,-,31,-,.,.,-
SMILES,HDAC3 inh,M18AAP inhibitor,SUMO HTRF inh,p97 inhibitor,G6PDH counter,PHOSPHO1 inh
CC(C(=O)NCc1ccc(Cl)cc1)n1cccc1C(=O)c1ccccc1 (configuration not stated),-,-,-,.,.,-
CCOC(=O)CC1C(=O)NCCN1S(=O)(=O)c1cccc(C(F)(F)F)c1 (configuration not stated),-,-,-,.,.,-
O=C(C1CCN(S(=O)(=O)N2CCC3(CC2)OCCO3)CC1)N1CCN(Cc2ccccc2)CC1,-,-,-,-,-,63.9
COc1cc(Cl)cc(/C=N/NC(N)=O)c1O,-,-,-,-,54,-
O=c1oc2ccc3ccccc3c2cc1-c1nnc(-c2ccccc2)o1,-,-,-,-,-,-
Cc1ccc(C(=O)NC(=S)NCC(=O)c2ccccc2)cc1,?,-,-,-,-,-
O=C(NCC1COc2ccccc2O1)C1CCN(S(=O)(=O)c2ccc(Cl)cc2)CC1 (configuration not stated),-,.,.,.,.,.
CCc1ccc(OS(=O)(=O)c2cn(C)c(=O)n(C)c2=O)cc1,-,-,-,-,-,-
S=c1[nH]nc(-c2cc(-c3ccccc3)n[nH]2)n1/N=C/c1cccs1,-,-,-,-,.,-
Cc1nn(C)c(C(=O)N/N=C/c2ccc(-c3ccccc3)cc2)c1Cl,-,-,-,.,.,-
CC(C(N)=O)N1C(=O)NC2(CCCc3ccccc32)C1=O (configuration not stated),-,-,-,.,.,-
Cn1c(C(=O)O)cnc1Sc1ncc(C(F)(F)F)cc1Cl,-,-,-,-,-,-
Nn1c(SCC(=O)Nc2ccccc2F)nnc1-c1cccnc1,-,-,-,-,-,69
COc1ccc(/C=C2\CC/C(=C\c3ccc(OC)c(OC)c3)C2=O)cc1OC,-,-,-,-,-,-
CC1=CC(C)(C)NC(=S)N1c1cccc2cc(S(=O)(=O)O)ccc12,-,-,-,-,.,-
NC(=S)N/N=C/c1ccccc1[N+](=O)[O-],-,-,-,-,-,-
CCOC(=O)c1cnc(SC2CC(=O)N(c3cccc(OC)c3)C2=O)nc1N (configuration not stated),-,29,-,-,-,-
O=C(Nc1ncn[nH]1)c1cc([N+](=O)[O-])ccc1Cl,-,30.0,-,.,.,-
CCOc1cc(CNCc2cccnc2)ccc1OCC(=O)NC(C)(C)C,-,-,-,-,-,73
COc1cccc(/C=N/c2nc3ccccc3[nH]2)c1O,-,-,-,.,.,-
COC(=O)c1ccc(OC(=O)C2CSC3(C)CCC(=O)N23)cc1 (configuration not stated),-,.,.,.,.,.
Cc1nc(-c2ccc3c(c2)OCO3)cs1,-,-,-,-,-,-
Cc1ccc(N=C2NC(=O)/C(=C/C=C/c3ccco3)S2)cc1,-,-,-,-,-,-
Cc1ccnc(NC(=O)CCc2c(C)nc3ncnn3c2C)c1,-,-,-,-,-,64
Cc1ccc(S(=O)(=O)N2CCC(C(=O)OCC(=O)Nc3cc(S(C)(=O)=O)ccc3Cl)CC2)cc1C,?,-,-,.,.,-
SMILES,HDAC3 inh,M18AAP inhibitor,SUMO HTRF inh,p97 inhibitor,G6PDH counter,PHOSPHO1 inh
CC(NC(=O)c1ccc2c(c1)C(=O)N(Cc1cccnc1)C2=O)c1ccccc1 (configuration not stated),.,-,-,.,.,-
COc1ccc(/C=C/C(=O)NC(=S)Nc2ccc(C(=O)O)cc2)cc1,-,-,-,-,-,67.2
C=CCC[C@H](Cc1ccc(F)cc1)C(=O)OC[C@H](Cc1c[nH]c2ccccc12)NC(=O)[C@@H](CC=C)CC(=O)N(CCO)Cc1ccccc1,-,.,.,.,.,.
Cc1cccc(N2CCN(S(=O)(=O)c3cc(-c4cc(C)no4)ccc3C)CC2C)c1 (configuration not stated),-,-,-,.,.,-
COc1ccc2cc(C(c3nnnn3C3CCCC3)N3CCc4ccccc4C3)c(=O)[nH]c2c1 (configuration not stated),-,-,-,-,-,98
O=C(O)c1ccccc1NS(=O)(=O)c1ccc(NNC(=S)Nc2ccc(OC(F)F)cc2)c([N+](=O)[O-])c1,.,44,-,-,-,-

# Compound activity (PubChem)
